Reference: PubChem BioAssay (Tox21)
Inconclusive results are not listed. The source made the active and inactive calls. Unless noted, the call rests on the fitted dose curve; in most records, active means well fitted curve in the direction sought with a large enough effect in the repeat runs; inconclusive means weak or mixed curves; inactive means no such curve, though single readings can be large; an effect the other way counts as inactive or inconclusive.

How the values were obtained:
[1] = qHTS assay for small molecule agonists of the p53 signaling pathway (AID 651631; calls by dose curve; further: nearly all actives have a fitted effect of over 15% in size; further: potency means the concentration at half of the fitted maximal effect)
Method in brief: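 HCT-116 cells carrying a beta-lactamase reporter under p53 response elements were dosed with compound for 16 h at 37 °C. LiveBLAzer B/G FRET substrate was then added for 2 h at room temperature, and fluorescence intensity was read to detect pathway agonism.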

[2] = qHTS assay for small molecules that induce genotoxicity in human embryonic kidney cells expressing luciferase-tagged ATAD5 (AID 651632); further: nearly all actives have a fitted effect of over 15% in size
Method in brief: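 Test compounds were delivered by pin tool onto HEK293T reporter cells (2,000/well) expressing ATAD5 fused to luciferase. After 16 hr at 37C, 5% CO2, Amplite was added for 30 min at room temperature and luminescence was measured.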

[3] = qHTS assay for small molecule agonists of the p53 signaling pathway - cell viability (AID 651633; calls by dose curve;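 further: p53RE-bla HCT reporter cells with a stable beta-lactamase p53 reporter; series mostly up to about 83 µM; nearly all actives have a fitted effect of over 30% in size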)
Method in brief: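 p53RE-bla cells were treated with compound for 16 hours at 37 C. Cytotoxicity was then measured as CellTiter-Glo luminescence after 30 min at room temperature.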

[4] = qHTS assay for small molecules that induce genotoxicity in human embryonic kidney cells expressing luciferase-tagged ATAD5 - cell viability (AID 651634; calls by dose curve; further: nearly all actives have a fitted effect of over 25% in size)
Method in brief: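 Quantitative high-throughput format. HEK293T cells expressing ATAD5 fused to luciferase were plated at 2,000 cells/well and treated 15.5 hr with compound versus DMSO. Viability was determined by fluorescent live-cell protease substrate, 30 min at 37C.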

[5] = qHTS assay for small molecule disruptors of the mitochondrial membrane potential - cell viability (AID 720634; calls by dose curve;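 further: human HepG2 liver cancer cells; series mostly up to about 83 µM; nearly all actives have a fitted effect of over 20% in size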)
Method in brief: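 Same-well counter-screen: following the MMP dye addition, CellTiter-Glo was added to 1 hr compound-treated HepG2 cells and luminescence read after 30 min at room temperature.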

[6] = qHTS assay to test for compound auto fluorescence at 590 nm (red) in HepG2 cells (AID 720674)
Method in brief: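 Fluorescence at 590 nm emission following 540 nm excitation was recorded from HepG2 wells one hour after compound transfer, with DMSO-only wells as vehicle and Rose Bengal sodium equivalency as the scale.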

[7] = qHTS assay to test for compound auto fluorescence at 535 nm (green) in HepG2 cells (AID 720675)
[8] = qHTS assay to test for compound auto fluorescence at 460 nm (blue) in HEK293 cells (AID 720678)
Method in brief: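 Blue read-out at excitation 405 nm and emission 460 nm follows overnight compound exposure of HEK293 cells at 37C in 5% CO2. Activity is given as auto fluorescence equivalency to triamterene.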

[9] = qHTS assay to test for compound auto fluorescence at 590 nm (red) in HEK293 cells (AID 720679)
Method in brief: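 Red channel, Ex/Em 540/590nm; signal expressed as equivalency to Rose Bengal sodium. HEK293, 2,000 cells/well, 10% dialyzed FBS; 23 nL compound pinned after 4-5 hr attachment; overnight 37C/5% CO2 before reading.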

[10] = qHTS assay to test for compound auto fluorescence at 535 nm (green) in HEK293 cells (AID 720680)
[11] = qHTS assay to test for compound auto fluorescence at 460 nm (blue) in HEK293 cell free culture (AID 720681)
Method in brief: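 Compounds were added to cell-free DMEM with 10% FBS and fluorescence read directly. The blue channel used 405 nm excitation and 460 nm emission, with triamterene as the reference fluorophore.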

[12] = qHTS assay to test for compound auto fluorescence at 535 nm (green) in HEK293 cell free culture (AID 720682)
Method in brief: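 Green-label autofluorescence (485 nm excitation, 535 nm emission) measured on compound added to cell-free culture medium (DMEM, 10% FBS). Output is expressed relative to fluorescein.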

[13] = qHTS assay to test for compound auto fluorescence at 590 nm (red) in HEK293 cell free culture (AID 720683)
Method in brief: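 Cell-free wells of DMEM with 10% FBS received compound, and intrinsic fluorescence was read at excitation/emission 540/590 nm. Values expressed as equivalence to Rose Bengal sodium.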

[14] = qHTS assay to test for compound auto fluorescence at 590 nm (red) in HepG2 cell free culture (AID 720684)
Method in brief: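 Rose Bengal sodium served as the reference for red signal. Test compounds were dispensed into serum-containing MEM (10% FBS) without cells, and plates were read at 540/590 nm.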

[15] = qHTS assay to test for compound auto fluorescence at 535 nm (green) in HepG2 cell free culture (AID 720686)
[16] = qHTS assay to test for compound auto fluorescence at 460 nm (blue) in HepG2 cells (AID 720687)
Method in brief: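 HepG2 cells in MEM with 10% FBS, attached overnight at 37 C, were exposed to compound or DMSO for 1 hr at 37 C, 5% CO2. Blue fluorescence was read at 405/460 nm, with triamterene as reference fluorophore.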

[17] = molecular target: Glucocorticoid receptor (Homo sapiens) (UniProt P04150); assay: qHTS assay to identify small molecule agonists of the glucocorticoid receptor (GR) signaling pathway (AID 720691; active means well fitted activation curve with a large enough effect in the signal ratio in the repeat runs, not every such curve was filed as active; the % refers to the signal ratio)
Method in brief: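 A HeLa cervical cancer line expressing GR and a glucocorticoid response element-driven beta-lactamase gene is treated with compounds for 18 h; LiveBLAzer B/G FRET substrate is then applied and fluorescence read.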

[18] = molecular target: Glucocorticoid receptor (Homo sapiens) (UniProt P04150); assay: qHTS assay to identify small molecule antagonists of the glucocorticoid receptor (GR) signaling pathway (AID 720692; active means well fitted inhibition curve with a large enough effect in the signal ratio in the repeat runs, not every such curve was filed as active; the % refers to the signal ratio)
Method in brief: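 GRE-bla HeLa line, dex-stimulated (5 nM final). Compound exposure 18 h, 37 C. Beta-lactamase FRET read after 2 h RT substrate.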

[19] = qHTS assay to test for compound auto fluorescence at 460 nm (blue) in HepG2 cell free culture (AID 720685)
Method in brief: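 Cell-free plates of MEM plus 10% FBS received 23 nL compound or DMSO vehicle; blue-channel (405/460 nm) intensity scored against triamterene as reference fluorophore.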

Measured: Potency

Chain of Glucocorticoid receptor (Homo sapiens) (P04150 whole entry, looked up): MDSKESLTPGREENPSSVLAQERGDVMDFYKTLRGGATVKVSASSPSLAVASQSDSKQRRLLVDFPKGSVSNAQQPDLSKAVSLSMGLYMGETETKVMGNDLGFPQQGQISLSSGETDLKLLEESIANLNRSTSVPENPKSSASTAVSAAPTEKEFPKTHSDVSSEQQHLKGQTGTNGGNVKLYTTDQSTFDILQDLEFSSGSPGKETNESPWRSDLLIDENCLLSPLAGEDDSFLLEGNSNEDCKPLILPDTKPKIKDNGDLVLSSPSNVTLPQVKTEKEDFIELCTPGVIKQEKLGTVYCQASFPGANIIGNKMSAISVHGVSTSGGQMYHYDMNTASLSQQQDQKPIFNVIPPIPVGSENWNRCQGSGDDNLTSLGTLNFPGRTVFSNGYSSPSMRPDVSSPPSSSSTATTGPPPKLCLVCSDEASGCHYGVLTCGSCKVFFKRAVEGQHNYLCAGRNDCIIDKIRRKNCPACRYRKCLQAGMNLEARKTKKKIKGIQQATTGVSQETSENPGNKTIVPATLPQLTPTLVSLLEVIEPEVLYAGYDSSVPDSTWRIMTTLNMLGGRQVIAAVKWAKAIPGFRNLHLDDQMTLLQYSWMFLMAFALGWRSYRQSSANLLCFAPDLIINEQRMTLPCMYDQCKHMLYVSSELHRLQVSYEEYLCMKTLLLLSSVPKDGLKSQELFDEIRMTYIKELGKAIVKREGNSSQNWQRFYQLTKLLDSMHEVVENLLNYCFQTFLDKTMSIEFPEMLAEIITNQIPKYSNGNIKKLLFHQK

CC(=O)NCCO
not listed: [19]
inactive: all other assays above

c1ccc2sc(SSc3nc4ccccc4s3)nc2c1
inactive: all assays above

O=C(O)CN1C(=O)c2cccc3cccc(c23)C1=O
not listed: [17] | [18]
inactive: all other assays above

COC(OC)OC
not listed: [10] | [17]
inactive: all other assays above

CCN(CC)CCNC(=O)c1cc(Cl)c(N)cc1OC
not listed: [17] | [18]
inactive: all other assays above

[Cl][Nd]([Cl])[Cl]
not listed: [15] | [16]
inactive: all other assays above

C[C@H](CS)C(=O)N1CCC[C@H]1C(=O)O
not listed: [15]
inactive: all other assays above

O=NN(CCCl)C(=O)NCCCl
active: [1] 1.19 µM
not listed: [19]
inactive: all other assays above

Cc1cccc(C)c1NC(=O)c1cc(S(N)(=O)=O)c(Cl)cc1O
inactive: all assays above

COc1ccc(C)cc1
not listed: [18]
inactive: all other assays above

CCCCCCC(CO)CCCC (configuration not stated)
not listed: [18] | [19]
inactive: all other assays above

CCC(C)(C)C(=O)O
not listed: [9] | [15]
inactive: all other assays above

CNCc1ccc(NC(=O)c2c[nH]c3c2C(=O)CCC3)cc1
not listed: [10] | [18]
inactive: all other assays above

Nc1c(Cl)cc(Cl)cc1[N+](=O)[O-]
not listed: [9] | [17] | [18]
inactive: all other assays above

CSSc1ccoc1C
not listed: [10] | [18]
inactive: all other assays above
